# Bioassay records from PubChem.
# This is a sample that favours compounds with a hit; in the whole collection about 2.8% have one here.
# Shn3 3UTR inh: reduction of Shn3 3'UTR firefly luciferase signal, primary screen, Schnurri-3 inhibitor project, cell-based, Clone20 osteoblasts, set 2; Clone20 osteoblast Shn3 3'UTR firefly luciferase, 24 h; inhibition, % at 12.5 µM; actives 0.52% (n = 360,000); AID 588674, 2011;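 active = mean inhibition of at least 75% with every replicate also reaching 75%; inconclusive = mean inhibition at least 75% but some replicate below; inactive = mean inhibition below 75%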;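 note: 0% = median of neutral control wells and 100% = pilot-screen positive control compound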
# HIF-2a block: HIF-2a reporter inhibitors, primary screen, luminescence, 786-0 RCC cells; 786-0 RCC cells HIF-2a reporter, luciferase luminescence, overnight; inhibition, % at 18.8 µM; actives 0.72% (n = 360,000); AID 624352, 2012;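 active = inhibition of the luminescence signal of 40% or more relative to plate controls, in a single-dose primary screen at 18.75 µM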
# PAX8 inh HTS: inhibitors of PAX8-driven TPO luciferase reporter, primary screen, RMG-I cells, single concentration. SteadyGlo, 24 h. inhibition, % at 12.6 µM. actives 1.2% (n = 360,000). AID 652154, 2013;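 active = mean replicate inhibition at least 60% with every replicate also reaching 60%; inconclusive = only one of the two criteria is met; inactive = mean below 60% and not all replicates reaching 60%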;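 note: luciferase light reporting Pax8 driven TPO promoter activity; plate controls were median of neutral control wells for no effect and mitoxantrone controls for full effect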
# MITF TRPM1 inh: inhibitors of MITF-dependent TRPM1 promoter reporter, primary screen, cell-based, SK-MEL-5, single point, luciferase; inhibition, % at 12.5 µM; AID 488899, 2010; actives 0.83% (n = 330,000); SK-MEL-5 TRPM1 promoter luciferase, 24 h;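 active = mean inhibition across replicates of 60% or more, whatever share of single replicates reaches that level; inconclusive = some that reach 60%, reason not given; inactive = mean inhibition across replicates below 60%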
# EBV LMP1 NFkB: EBV LMP1-driven NF-kappaB luciferase reporter inhibitors, primary screen, cell-based, luminescence, single point; actives 0.69% (n = 350,000); inhibition, % at 12.5 µM; LMP1-induced NF-kappaB luciferase reporter cells; in the data active = inhibition above about 41%; inconclusive = no clear call, values can overlap the other calls;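 note: 0% = neutral control wells and 100% = reference inhibitor control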
# Peg3 prom inh: Peg3 promoter-driven luciferase inhibitors, primary screen, cell-based, HeLa, luciferase luminescence; HeLa PEG-Prom luciferase reporter, overnight; inhibition, % at 20 µM; actives 1.7% (n = 360,000);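 active = inhibition of at least 50% at 20 µM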
# * marks the source's active call; other numbers are inactive results; u = inconclusive; x = no result given.
SMILES,Shn3 3UTR inh,HIF-2a block,PAX8 inh HTS,MITF TRPM1 inh,EBV LMP1 NFkB,Peg3 prom inh
COc1ccc(S(=O)(=O)Nc2ccc3c(c2)C(=O)N([C@H](C)CO)C[C@@H](C)[C@H](CN(C)C(=O)Nc2ccc4c(c2)OCO4)OCCCC[C@H](C)O3)cc1,x,x,1,x,x,x
Cc1onc(-c2ccccc2)c1C(=O)NC(=S)NNC(=O)c1ccc(O)cc1O,77,3,86*,47,43*,27
COc1ccc(N2CCN(C(=O)Cn3ncc4c([nH]c5ccccc54)c3=O)CC2)cc1,0,0,-1,0,-12,53*
O=[N+]([O-])c1ccc(Sc2nnnn2-c2ccccc2)nc1,x,x,78*,x,x,x
CC(=O)Nc1ccc(NC2=Nc3ccccc3N3C2=Nc2c(c(C)nn2-c2ccccc2)C3c2ccccc2)cc1 (stereo not given),14,-12,-5,79*,u,90*
O=C1c2cccc3c([N+](=O)[O-])ccc(c23)C(=O)N1c1ccccn1,37,26,25,34,55*,94*
O=c1cc(-c2ccc(O)c(O)c2)oc2cc(O)cc(O)c12,-107,-64,-80,-97,0,-146
Cc1nn(C)cc1NC(=O)C[C@H]1CC[C@@H]2[C@H](COc3ccc(NC(=O)Nc4cccc(Cl)c4)cc3C(=O)N2C)O1,x,x,6,x,x,x
C[C@@H]1CN([C@@H](C)CO)C(=O)c2cc(NS(=O)(=O)c3cccs3)ccc2O[C@@H](C)CCCCO[C@H]1CN(C)C(=O)Nc1ccc(F)cc1,x,x,13,x,x,x
O=C(CCC(=O)c1cccs1)NCc1ccc(F)cc1,-12,13,-10,5,0,13
CC1=NN(C(C#N)c2ccccc2C)C(C)(C)C1 (stereo not given),16,9,3,-1,7,1
c1nc(NCc2ccc3c(c2)OCO3)c2cc(-c3ccc4c(c3)OCCO4)ccc2n1,-23,-6,49,6,-10,-12
Cc1noc(C)c1S(=O)(=O)N(C)C[C@@H]1Oc2ccc(NC(=O)Cc3ccccc3)cc2CC(=O)N([C@H](C)CO)C[C@@H]1C,x,x,4,x,x,x
COC(=O)c1ccc(COc2ccccc2/C=C(\C#N)C(=O)Nc2c(C)cc(C)cc2C)cc1,71,2,29,8,15,75*
Nc1cccc2c1C(=O)N(C(=O)/C=C/c1cccc(F)c1)C2=O,-14,14,-12,35,29,80*
O=C(N[C@H]1CC[C@H](CCn2cc(-c3ccc(F)cc3)nn2)O[C@H]1CO)c1cnccn1,x,x,-3,x,x,x
COc1ccc(C2=NNC(=Nc3cc(S(=O)(=O)N(C)C)ccc3C)SC2)c(OC)c1,x,0,103*,24,-3,15
CCOc1ccc2nc(NC3=NC(C)(C)C=C(C)N3)nc(C)c2c1,32,-2,x,12,-32,53*
CCN(CC)CCNC(=O)c1c(O)c2cc(OC)c(OC)cc2[nH]c1=O,1,3,x,2,55*,-3
CCCCCCN1C[C@H](O)[C@@H](n2cc(-c3ccc(F)cc3)nn2)C[C@@H]1c1ccc(Cl)cc1,16,11,-32,x,3,32
C[C@@H]1CN([C@H](C)CO)C(=O)Cc2cc(NS(=O)(=O)c3ccccc3)ccc2O[C@H]1CN(C)Cc1ccncc1,x,x,-10,x,x,x
NC(Cc1ccc(C(F)(F)F)cc1)c1csc(Nc2ncccn2)n1 (stereo not given),25,-1,1,x,x,8
COc1ccc(S(=O)(=O)Nc2ccc3c(c2)CC(=O)N([C@@H](C)CO)C[C@@H](C)[C@@H](CN(C)S(=O)(=O)c2ccc(F)cc2)O3)cc1,x,x,-7,x,x,x
Cc1nn(-c2ccccc2)c(C)c1/C=N/n1c(-c2ccc(Cl)cc2)n[nH]c1=S,11,8,-5,4,3,53*
COc1ccc(CNC(=O)C[C@@H]2CC[C@@H](NC(=O)CN(C)C)[C@@H](CO)O2)cc1,x,x,0,x,x,x
SMILES,Shn3 3UTR inh,HIF-2a block,PAX8 inh HTS,MITF TRPM1 inh,EBV LMP1 NFkB,Peg3 prom inh
COc1cc(-c2cc(NC(C)=O)c3ncc(-c4ccccc4)n3c2)cc(OC)c1OC,-6,-78,-16,x,x,23
C[C@@H]1CN([C@@H](C)CO)C(=O)c2c(c3ccccc3n2C)-c2ccccc2CO[C@H]1CN(C)Cc1ccc(Cl)c(Cl)c1,x,x,12,x,x,x
C[C@H](CO)N1C[C@H](C)[C@H](CN(C)Cc2ccc(-c3ccccc3)cc2)Oc2ccc(NS(=O)(=O)c3ccc(F)cc3)cc2CC1=O,x,x,113*,x,x,x
CNC[C@@H]1Oc2ccc(NS(=O)(=O)c3ccc(C)cc3)cc2C(=O)N([C@H](C)CO)C[C@@H]1C,x,x,6,x,x,x
CC(/C=C(\NC(=O)c1ccccc1)C(=O)N=Nc1c(O)[nH]c2ccc(C)cc12)=C\c1ccccc1,19,11,x,11,12,53*
CC(=O)Nc1ccc(C2=NNC(=Nc3cccc(S(=O)(=O)N(C)C)c3)SC2)cc1,9,5,x,-5,4,15
C[C@@H]1CCCCO[C@@H](CN(C)Cc2ccccc2)[C@H](C)CN([C@H](C)CO)C(=O)c2cc(NC(=O)c3ccccc3)ccc2O1,x,x,-19,x,x,x
C[C@H]1CN([C@@H](C)CO)C(=O)c2cc(NC(=O)C3CCCCC3)ccc2O[C@@H]1CN(C)C,x,x,-11,x,x,x
Cc1cccc(NC(=O)/C(=C\c2ccc([N+](=O)[O-])o2)NC(=O)c2ccc(Cl)cc2)c1,18,6,14,2,-17,56*
O=C1c2ccccc2C(=O)N1CC(O)COCc1ccccc1 (stereo not given),-19,-2,x,-5,11,5
Cc1ccc2c(c1)c(C1=c3ccccc3=NC1=O)c(O)n2C,96*,42*,7,14,9,21
COc1ccccc1C(CCNCc1ccccc1)c1ccc(OC(C)C)cc1 (stereo not given),43,25,2,12,-5,100*
CCN(Cc1ccc(OC)c(F)c1)C(=O)CCl,15,13,-3,75*,-14,40
O=C(CCN1CCN(c2ccccc2F)CC1)c1ccc(Br)cc1,-9,12,x,-7,-6,13
CN(C#N)c1nc(Cl)nc(Nc2cccc(Cl)c2)n1,-26,14,16,8,-4,99*
CC(C)NC(=O)Nc1ccc2c(c1)C(=O)N([C@@H](C)CO)C[C@H](C)[C@@H](CN(C)C(=O)Nc1ccc3c(c1)OCO3)OCCCC[C@@H](C)O2,x,x,-12,x,x,x
OC[C@H]1[C@H](c2ccc(C3=CCCC3)cc2)[C@H]2CN(CCC(F)(F)F)CCCCN21,x,x,-20,x,x,x
C[C@@H]1CN([C@@H](C)CO)C(=O)c2c(c3ccccc3n2C)-c2ccccc2CO[C@H]1CN(C)C(=O)Nc1ccc2c(c1)OCO2,x,x,97*,x,x,x
C=CCNC(=S)N/N=C(\C)c1ccccn1,91*,11,95*,59,80*,75*
